# Results reported in PubChem BioAssay AID1645886 (National Center for Advancing Translational Sciences (NCATS), 2021).
# In all, about 16,000 compounds went through this assay and about 260 (1.6%) were called active. Inconclusive results (about 14%) are left out. Calls follow the shape of the dose curve; as a rule, active = well fitted inhibition curve with a large enough effect; inconclusive = small, poorly fitted or top-dose-only effect; inactive = no such curve, though single readings can be large or run the other way. Only a selection was taken, and actives are over-represented in it overall. Some compounds were tested as several samples or in several runs, with calls that do not always agree.
# Molecular target: Rap guanine nucleotide exchange factor 4 (Homo sapiens) (UniProt Q8WZA2)
# Assay: Validation qHTS for antagonist of cAMP-regulated guanine nucleotide exchange factor 4 (EPAC2); also: nearly all actives have a fitted effect of over 40% in size
# Settings: EPAC2 Rap1B BODIPY-GDP exchange, fluorescence; series mostly up to 112 µM; activity, negative = inhibition: at the top concentration
# Source text: Principle Investigator: Xiaodong Cheng Ph.D. The University of Texas Medical Branch, […], TX MLPCN Grant: NS066510 In multi-cellular eukaryotic organisms, the effects of cAMP are transduced by two ubiquitously-expressed intracellular cAMP receptors, the classic protein kinase A/cAMP-dependent protein kinase (PKA/cAPK) and the more recently discovered exchange protein directly activated by cAMP/cAMP-regulated guanine nucleotide exchange factor (EPAC/cAMP-GEF). Both PKA and EPAC are ubiquitously expressed in all tissues, and an increase in intracellular cAMP levels will lead to the activation of both PKA and EPAC. Therefore, careful dissections of the individual role and relative contribution of EPAC and PKA within the overall cAMP signaling in various model systems are critical for further elucidating the mechanism of cAMP signaling. To date no EPAC-specific antagonists and agonist, as well as isoform-specific agonists have been reported, and developing EPAC-specific pharmacological probes to determine the physiological functions that EPAC play in the overall cAMP-mediated signaling remains a major challenge within the research field. Furthermore, identified regulators of EPAC may lead to new mechanism-based therapeutic strategies specifically targeting the EPAC / cAMP-signaling components as EPAC has been implicated to play important roles in major human pathological conditions such as diabetes, heart disease, and cancer. This qHTS will be used to screen the Molecular Libraries Small Molecule Repository (MLSMR) as a concentration-titration series using the NCGC unique quantitative screening (qHTS) platform to find activators for EPAC1. In addition, this assay will also be used as a counterscreen for the EPAC2 qHTS. This fluorescent based assay is developed and validated for EPAC1 that measures exchange using EPAC effector Rap1 complex with BODIPY-GDP, a GDP analog with a tethered fluorophores. Activators are identified by monitoring the change in fluorescence signal as the exchanged free BODIPY-GDP has a reduced fluorescence compared to Rap1-bound BODIPY-GDP. Increase in signal (activation) is the desired outcome for the EPAC1 agonist while no activity in this assay is desired for the EPAC2 agonist counterscreen. Reference: [1] de Rooij, J., Zwartkruis, F. J., Verheijen, M. H., Cool, R. H., Nijman, S. M., Wittinghofer, A., and Bos, J.L. (1998) Nature 396, 474-477.
# Briefly, three uL of reagents (100 nM EPAC2, 250 nM RAP1B-BODIPY-GDP, 50 uM GDP) were dispensed into a 1536-well Greiner black solid-bottom medium binding assay plate. Controls and test compounds (23 nL) were transferred to the plate via a Kalypsys pin tool equipped with a 1536-pin array. The plates were centrifuged at 1,000 rpm for 15 seconds followed by 5 minute incubation at room temperature. The assay plates were read at 5 minute intervals for 30 minutes in the ViewLux plate reader using 480nm excitation and 540nm emission filters. The results were normalized to the agonist positive control of 6.5 mM cAMP.
# Potency is read from the fitted curve at half-maximal effect.
# Sequence of Rap guanine nucleotide exchange factor 4 (Homo sapiens) (Q8WZA2 whole entry, looked up): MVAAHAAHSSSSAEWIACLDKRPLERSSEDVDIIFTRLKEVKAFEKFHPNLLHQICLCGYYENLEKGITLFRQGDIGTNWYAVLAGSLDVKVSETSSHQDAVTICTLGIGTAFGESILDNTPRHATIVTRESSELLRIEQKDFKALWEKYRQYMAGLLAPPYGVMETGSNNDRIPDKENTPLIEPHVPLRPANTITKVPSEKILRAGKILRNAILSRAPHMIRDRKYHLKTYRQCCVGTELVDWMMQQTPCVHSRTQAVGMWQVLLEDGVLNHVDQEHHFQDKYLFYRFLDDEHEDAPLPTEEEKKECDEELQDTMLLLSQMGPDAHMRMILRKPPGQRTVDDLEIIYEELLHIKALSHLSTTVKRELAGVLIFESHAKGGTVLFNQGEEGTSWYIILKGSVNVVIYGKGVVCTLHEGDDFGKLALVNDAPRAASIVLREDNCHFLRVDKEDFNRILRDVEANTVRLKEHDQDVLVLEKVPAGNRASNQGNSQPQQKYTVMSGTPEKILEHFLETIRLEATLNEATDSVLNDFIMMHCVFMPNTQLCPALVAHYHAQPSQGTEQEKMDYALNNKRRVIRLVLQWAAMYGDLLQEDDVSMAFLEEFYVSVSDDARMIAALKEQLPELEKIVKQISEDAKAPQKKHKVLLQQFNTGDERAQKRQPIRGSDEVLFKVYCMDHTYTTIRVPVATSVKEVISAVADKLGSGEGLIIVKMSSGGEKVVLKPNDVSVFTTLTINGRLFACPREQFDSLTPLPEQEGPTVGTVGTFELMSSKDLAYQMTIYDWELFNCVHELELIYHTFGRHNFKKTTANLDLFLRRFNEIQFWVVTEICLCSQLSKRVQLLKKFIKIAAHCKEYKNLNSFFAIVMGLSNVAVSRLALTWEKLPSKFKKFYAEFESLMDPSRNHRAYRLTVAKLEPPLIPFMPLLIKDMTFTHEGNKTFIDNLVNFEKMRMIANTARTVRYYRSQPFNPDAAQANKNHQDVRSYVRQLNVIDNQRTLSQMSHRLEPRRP
Compound,"activity, negative = inhibition",Potency
O=C1C(c2ccccn2)=[N+]([O-])c2ccccc21,-5.15% (inactive),–
Oc1c(Cl)cc(Cl)c(Cl)c1Cc1c(O)c(Cl)cc(Cl)c1Cl,–,44.7 µM (active) and inactive
COCCN1CCN(C(=O)c2sc3ncnc(NCC4CCCO4)c3c2C)CC1 (centres undefined),-8.65% (inactive),–
CC(C)c1cc(C(=O)N2CCOc3ccc(CN4CCC(Oc5cccnc5)CC4)cc3C2)n[nH]1,-9.89% (inactive),–
Nc1nc2c(ncn2[C@@H]2O[C@H](COP(=O)(O)OP(=O)(O)OP(=O)(O)O)[C@@H](O)C2O)c(=O)[nH]1 (some centres undefined),13.3% (inactive),–
O=C(Nc1cccc(F)c1)N1CC2(CCN(C(=O)c3csnn3)CC2)C1,-28.5% (inactive),–
Cc1ccc(-c2ccnc(-n3ncc(C(=O)N(C)Cc4cccc5ncccc45)c3C3CC3)n2)o1,5.35% (inactive),–
COc1ccccc1C(=O)N[C@@H]1c2ccccc2C2(CCN(C(=O)c3csnn3)CC2)[C@H]1OC,-9.95% (inactive),–
COc1ccccc1-c1ccnc(-n2ncc(C(=O)NCCCN3CCOCC3)c2C)n1,-2.97% (inactive),–
COc1ccc(CC(N)C(=O)NC2C(O)[C@H](n3cnc4c(N(C)C)ncnc43)O[C@@H]2CO)cc1 (some centres undefined),-11.5% (inactive),–
O=c1c(CCc2ccccc2)nc2cnc(N3CCNCC3)nc2n1Cc1cccs1,-10.5% (inactive),–
O=S(=O)(c1ccccc1)N1CCC2(CC1)CN(Cc1nccs1)C2,-23.4% (inactive),–
N#Cc1ccccc1-c1ccc2ncnc(NCc3cccnc3)c2c1,-5.3% (inactive),–
CC1O[C@@H](Oc2c(-c3ccc(O)c(O)c3)oc3cc(O)cc(O)c3c2=O)C(O)C(O)C1O (some centres undefined),-13% (inactive),–
CN(C)c1ccc(/C=C/c2c3ccccc3nc3ccccc23)cc1,-10.7% (inactive),–
CC(=O)O[C@]1(C(C)=O)CC[C@H]2[C@@H]3C=C(C)C4=CC(=O)CC[C@]4(C)[C@H]3CC[C@@]21C,-0.525% [at 56.6 µM] (inactive),–
Nc1nc2[nH]c(=O)c(=O)[nH]c2c(=O)[nH]1,-5.47% (inactive),–
NC1CCN(O)C1=O (centres undefined),9.16% (inactive),–
O=C(Nc1cccc(F)c1)N1CCC2(CC1)CCN(S(=O)(=O)c1ccccc1)CC2,-22% (inactive),–
CC1(C)OC2CC3C4CCC5=CC(=O)CCC5(C)C4(F)C(O)CC3(C)[C@]2(C(=O)CCl)O1 (some centres undefined),-11.2% (inactive),–
COc1ccc(C(=O)N2CCC[C@@]3(CCN(C(=O)NC(C)C)C3)C2)cc1,-25.3% (inactive),–
C=CC1(C)CC(=O)C2(O)C(C)(O1)C(OC(C)=O)C(O)C1C(C)(C)CCC(O)C12C (centres undefined),-12.8% (inactive),–
Cc1nc2cnc(N3CCNCC3)nc2n(CCc2ccccc2)c1=O,-20.3% (inactive),–
N#Cc1ccc(CN2CCCC3(CCN(C(=O)c4ccco4)CC3)C2)cc1,-18.6% (inactive),–
O=C(O)C[C@@H]1NC(=O)[C@H](Cc2ccccc2)NC1=O,-8.54% (inactive),–

Compound,"activity, negative = inhibition",Potency
CC(=O)OCC(=O)C1CCC2C3CCC4=CC(=O)CC[C@@]4(C)C3CC[C@]12C (some centres undefined),-10.5% (inactive),–
N#Cc1cccc(-c2ccc3ncnc(NCc4cccs4)c3c2)c1,-7.28% (inactive),–
COC1(C2=NCCN2)COc2ccccc2O1 (centres undefined),-22% (inactive),–
Cc1ccc(-c2nn(CC(C)(C)C)c3ncnc(N)c23)cc1,-16.1% (inactive),–
CC(C)NC(=O)N1CC[C@@]2(CCCN(C(=O)c3ccco3)C2)C1,-26.8% (inactive),–
COc1ccc2c(c1)NC(=O)C2CC(=O)N1CCOc2c(cc(-c3cnc4ccccc4c3)cc2OC)C1 (centres undefined),–,inactive
CN1CCN(c2ncc3nc(-c4ccc(Cl)cc4)c(=O)n(-c4ccccc4)c3n2)CC1,-24.2% (inactive),–
Cc1noc(C)c1-c1cc(NCc2cccnc2)ncn1,-28.3% (inactive),–
Cc1cccc(-c2cc(=O)c3cc(C)ccc3o2)c1,-23.6% (inactive),–
COc1ccc(-n2c(CNC(=O)c3cc(C(F)(F)F)ccc3Cl)nnc2SC)cc1,-9.57% (inactive),–
Cc1oc(-c2cccc(NC(=O)c3ccccc3)c2)nc1CNC(=O)c1cnc2ccccn2c1=O,-3.94% (inactive),–
COC(=O)N1CCC2(CCCN(c3ccncc3)C2)CC1,1.24% (inactive),–
COc1ccccc1CNc1ncnc2ccc(-c3c(C)noc3C)cc12,-16% (inactive),–
COc1ccc(F)c(CN2CCC3(CCC(CNC(=O)c4ccn(C)n4)O3)CC2)c1 (centres undefined),-3.57% (inactive),–
COCCn1c(=O)c(CCc2ccccc2)nc2cncnc21,-6.11% (inactive),–
O=C1c2c(O)cccc2[C@@H]([C@@H]2O[C@H](CO)[C@@H](O)[C@H](O)[C@H]2O)c2cc(CO)cc(O)c21,-22.2% (inactive),–
CC(C)NC(=O)N1CCC2(CC1)CCN(C(=O)c1cccn1C)CC2,-21.4% (inactive),–
O=C1CCN(Cc2ccc([N+](=O)[O-])cc2)CCN1[C@H](CO)Cc1ccccc1,-7.03% (inactive),–
CC(C)=CCN1CCC2(CCc3ccccc32)CC1,4.49% (inactive),–
O=C(/C=C/c1cccc(F)c1)NC1CC1,28.6% (inactive),–
CCCCCCc1ccc(O)cc1O,–,39.8 µM (active)
CC(=O)N1CCC2(CCCN(Cc3ccc(C#N)cc3)C2)CC1,-15.4% (inactive),–
COc1ccc(NC(=O)N2CC3(CCN(C(=O)c4cccn4C)CC3)C2)cc1,-24.9% (inactive),–
COc1ccc(Oc2ncc3nc(C)c(=O)n(-c4ccccc4)c3n2)cc1,-7.31% (inactive),–
